Structures can show the parent of a compound that is named as a salt.
What follows are compounds tested on PBMC-derived induced microglia-like cells (piMGLC) (assay: synaptosome phagocytic index relative to DMSO control (fraction of DMSO); higher = more phagocytosis). Details: concentration: 10 uM (2 uM for compounds listed in Table S2); pretreatment time: 24 h; assay time: 3 h.
Method: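 PBMC-derived induced microglia-like cells (piMGLCs) in 96-well plates were pretreated for 24 h with CNS-penetrant library compounds (MedChemExpress HY-L028), mostly at 10 uM; Table S2 lists 9 compounds at 2 uM. pHrodo-Red-labelled human iPSC-neuron synaptosomes (3 ug/well) were then added for 3 h, and cells were fixed and imaged by confocal microscopy. Phagocytic index (synaptosome area / cell count, CellProfiler) is a mean over 3 replicate wells on different plates, normalized to the DMSO control. Compounds leaving <10% of DMSO cell count were marked toxic and given no value.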

SMILES | synaptosome phagocytic index
Clc1ccc2c(c1)C(N1CCNCC1)=Nc1ccccc1O2 [Amoxapine] | 0.463
CN(C)c1ncc(/C=C/c2nc3ccc(OCCF)cc3o2)s1 | 0.356
CN/C(=N\CCSCc1nc[nH]c1C)NC#N [Cimetidine] | 1.07
C[C@H](N=C(NC#N)Nc1cccc2ncccc12)c1ccccc1 | 0.994
CCc1cc2c(cc1N1CCC(N3CCOCC3)CC1)C(C)(C)c1[nH]c3cc(C#N)ccc3c1C2=O [Alectinib] | 0.538
Nc1nc2ccc(OC(F)(F)F)cc2s1 [Riluzole] | 0.991
CCc1cc(C(N)=S)ccn1 [Ethionamide] | 0.996
CN(C)CCCN1c2ccccc2CCc2ccc(Cl)cc21 [Clomipramine_(hydrochloride)] | 0.39
Cc1nc(Nc2ncc(C(=O)Nc3c(C)cccc3Cl)s2)cc(N2CCN(CCO)CC2)n1 [Dasatinib] | 0.243
CCc1c2c(nc3ccc(OC(=O)N4CCC(N5CCCCC5)CC4)cc13)-c1cc3c(c(=O)n1C2)COC(=O)[C@]3(O)CC [Irinotecan_(hydrochloride_trihydrate)] | 0.682
Cc1cc(NS(=O)(=O)c2ccc(N)cc2)no1 [Sulfamethoxazole] | 1.17
CC(C)NCC(O)COc1ccc(CC(N)=O)cc1 (stereo not given) [Atenolol] | 0.717
C#CCNS(=O)(=O)c1ccc(CCN(Cc2cc(Cl)ccc2OCCC)C(=O)Cc2ccsc2)cc1 | 0.54
CC1(C)S[C@@H]2[C@H](NC(=O)[C@H](N)c3ccc(O)cc3)C(=O)N2[C@H]1C(=O)O [Amoxicillin_(trihydrate)] | 0.942
COc1cc2c(N3CCN(C(=O)Nc4ccc(OC(C)C)cc4)CC3)ncnc2cc1OCCCN1CCCCC1 [Tandutinib] | 0.936
CC(C)NCC(O)COc1cccc2ccccc12 (stereo not given) [Propranolol_(hydrochloride)] | 1.1
C[C@H]1OC[C@]2(c3cc(NC(=O)c4cnc(C(F)F)cn4)ccc3F)N=C(N)SC[C@H]12 [Elenbecestat] | 0.918
CCc1cc(F)c2nc(N3CCC(NC4CCOCC4)CC3)c(-c3nc(C)no3)c(C)c2c1 | 1.21
CCN1CCCC1CNC(=O)c1cc(S(N)(=O)=O)ccc1OC (stereo not given) [Sulpiride] | 0.571
NNC(=O)c1ccncc1 [Isoniazid] | 1.01

SMILES | synaptosome phagocytic index
C[C@H]1[C@H](NC(=O)/C(=N\OC(C)(C)C(=O)O)c2csc(N)n2)C(=O)N1S(=O)(=O)O [Aztreonam] | 0.528
N#Cc1ccc(Cn2ccc(NC(=O)Cc3ccc(C4(C(F)(F)F)CC4)cc3)n2)nc1 | 1.06
S=c1nc[nH]c2nc[nH]c12 [6-Mercaptopurine] | 0.669
NC(=O)[C@H](Cc1c[nH]c2ccccc12)NC(=O)CNC(=O)[C@H](CCCN=C(N)N)NC(=O)[C@@H]1C[C@@H](O)CN1C(=O)[C@@H](N)Cc1ccc(F)cc1 [Nemifitide_(diTFA)] | 0.903
Fc1ccc(-c2c3cccc(C(F)(F)F)c3nn2Cc2ccc(F)cc2Cl)cc1 | 0.581
Cc1ncc([N+](=O)[O-])n1CCO [Metronidazole] | 0.51
CN1[C@@H]2CC[C@H]1C[C@@H](OC(c1ccccc1)c1ccccc1)C2 [Benztropine_(mesylate)] | 0.833
CCn1ncc2c(NC3CCOCC3)c(-c3nnc(Cc4sc(C)nc4C)o3)cnc21 | 0.266
Cc1nc(-c2cccnc2)sc1C(=O)Nc1ccccc1-c1cn2c(CN3CCOCC3)csc2n1 | 0.157
CCc1nc(N)nc(N)c1-c1ccc(Cl)cc1 [Pyrimethamine] | 1.01
CO[C@H]1C[C@@H]2CC[C@@H](C)[C@@](O)(O2)C(=O)C(=O)N2CCCC[C@H]2C(=O)O[C@H]([C@H](C)C[C@@H]2CC[C@@H](O)[C@H](OC)C2)CC(=O)[C@H](C)/C=C(\C)[C@@H](O)[C@@H](OC)C(=O)[C@H](C)C[C@H](C)/C=C/C=C/C=C/1C [Rapamycin] | 0.285
C=CC(=O)Nc1cc(Nc2nccc(-n3cc(CN(C)C)c(-c4ccccc4)n3)n2)c(OC)cc1N1CCOCC1 [Lazertinib] | 0.0589
COCc1ccc(-c2ccc(N(C[C@@H](N)[C@@H](C)OC)C(=O)[C@@H]3C[C@H]3c3ccccn3)cc2)cc1 | 0.794
CCCCCCCC(=O)c1c(O)cc(O)cc1CC(=O)OCC [Cytosporone_B] | 0.114
O=c1[nH]c2cc(Cl)ccc2c(O)c1-c1cccc(Oc2ccccc2)c1 | 1.18
NCCCS(=O)(=O)O [Tramiprosate] | 1.14
C[C@]12CCCN1CC1=NNC(=O)c3cc(F)cc4[nH]c2c1c34 [Pamiparib] | 0.861
COc1cc2/c(=N/c3ccc(Br)cc3F)nc[nH]c2cc1OCC1CCN(C)CC1 [Vandetanib] | 0.248
CC(C)Cc1ccc([C@@H](C)C(=O)O)cc1 [(R)-(-)-Ibuprofen] | 1.31
Cc1ccc(Nc2nccc(N(C)c3ccc4c(C)n(C)nc4c3)n2)cc1S(N)(=O)=O [Pazopanib] | 0.785

From the supplement of paper PMC12339681
